# Test results: PubChem BioAssay
# Activity calls are given as the source filed them. Unless noted, no rule for the calls is given here.
# Legend:
# [1] = anti-His antibody binders, primary screen, artefact control for SMM control protein annotation, biochemical, small-molecule microarray, 635 nm fluorescence (AID 1128); details: anti-His Alexa647 antibody binding, higher = more signal;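 also: score merges feature fluorescence with signal-to-noise for each printed compound spot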
# [2] = system: Human papillomavirus type 1a E7 protein (residues 1-88); experiment: HPV1a E7 small-molecule binders, primary screen, biochemical, small-molecule microarray, residues 1-88, 635 nm (AID 1129); details: small-molecule microarray binding, fluorescence 635 nm; higher = more signal
# [3] = molecular target: Focal adhesion kinase 1 (Homo sapiens) (UniProt Q05397); experiment: small-molecule microarray binders of FAK, primary screen, biochemical, 635/667 nm fluorescence, BSA, DTT (AID 1130); details: PTK2 binding, 635 nm fluorescence, higher = more signal;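 also: composite of spot emission at 667 nm and signal to noise over triplicate slides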
# Focal adhesion kinase 1 (Homo sapiens), sequence (Q05397 whole entry, looked up): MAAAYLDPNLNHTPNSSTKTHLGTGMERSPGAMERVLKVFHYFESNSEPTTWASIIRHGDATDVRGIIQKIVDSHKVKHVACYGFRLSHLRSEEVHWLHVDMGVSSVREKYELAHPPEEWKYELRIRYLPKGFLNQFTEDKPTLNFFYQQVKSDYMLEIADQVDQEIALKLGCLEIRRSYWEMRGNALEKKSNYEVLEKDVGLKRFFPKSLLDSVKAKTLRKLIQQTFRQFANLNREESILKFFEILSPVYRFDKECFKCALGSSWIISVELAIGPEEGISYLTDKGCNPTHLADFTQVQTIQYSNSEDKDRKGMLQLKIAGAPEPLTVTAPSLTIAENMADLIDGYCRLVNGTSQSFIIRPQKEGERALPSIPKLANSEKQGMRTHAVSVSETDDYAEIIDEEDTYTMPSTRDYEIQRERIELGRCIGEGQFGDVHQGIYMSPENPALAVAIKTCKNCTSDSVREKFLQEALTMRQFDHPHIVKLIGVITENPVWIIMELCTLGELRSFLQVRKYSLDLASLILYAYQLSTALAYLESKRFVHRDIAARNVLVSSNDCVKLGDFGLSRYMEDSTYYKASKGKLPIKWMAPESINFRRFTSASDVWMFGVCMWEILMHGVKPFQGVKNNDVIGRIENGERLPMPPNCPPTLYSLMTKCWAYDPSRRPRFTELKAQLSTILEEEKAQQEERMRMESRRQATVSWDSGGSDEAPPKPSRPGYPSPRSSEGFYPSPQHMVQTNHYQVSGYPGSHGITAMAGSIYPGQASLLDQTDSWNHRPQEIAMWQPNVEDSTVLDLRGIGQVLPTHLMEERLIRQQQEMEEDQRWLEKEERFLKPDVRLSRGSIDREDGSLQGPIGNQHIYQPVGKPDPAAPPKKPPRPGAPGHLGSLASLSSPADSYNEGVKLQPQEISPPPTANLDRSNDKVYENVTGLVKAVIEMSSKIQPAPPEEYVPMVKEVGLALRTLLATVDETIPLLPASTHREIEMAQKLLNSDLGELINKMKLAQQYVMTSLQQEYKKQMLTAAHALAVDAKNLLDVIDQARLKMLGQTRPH
# [4] = system: Fibrinogen (Alexa647-labelled); experiment: fibrinogen binders on compound microarrays, profiling panel, artefact control for SMM control-protein annotation, biochemical, small-molecule microarray, 635/667 nm fluorescence (AID 1131); details: fibrinogen-A647 binding fluorescence, higher = more signal;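 also: z-score merges 667 nm fluorescence with per-spot signal-to-noise over triplicate slides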
# [5] = molecular target: Follistatin (Homo sapiens) (UniProt P19883); experiment: follistatin binders on small-molecule microarrays, primary screen, biochemical, small-molecule microarray, 635/667 nm fluorescence (AID 1132); details: FST binding, 635 nm fluorescence, higher = more signal
# Follistatin (Homo sapiens), sequence (P19883 whole entry, looked up): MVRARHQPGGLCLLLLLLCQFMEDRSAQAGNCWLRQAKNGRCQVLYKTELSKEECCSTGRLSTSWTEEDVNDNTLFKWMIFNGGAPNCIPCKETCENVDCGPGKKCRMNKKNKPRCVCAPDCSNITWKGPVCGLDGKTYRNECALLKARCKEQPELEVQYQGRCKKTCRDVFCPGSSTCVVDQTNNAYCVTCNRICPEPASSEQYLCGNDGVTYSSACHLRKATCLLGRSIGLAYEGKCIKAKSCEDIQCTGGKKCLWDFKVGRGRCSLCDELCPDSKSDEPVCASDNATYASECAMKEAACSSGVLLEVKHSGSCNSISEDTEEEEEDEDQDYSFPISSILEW
# [6] = molecular target: Fibroblast growth factor 2 (Homo sapiens) (UniProt P09038); experiment: FGF2 binders on small-molecule microarrays, primary screen, biochemical, small-molecule microarray, 635/667 nm fluorescence (AID 1133); details: small-molecule microarray binding, FGF2, fluorescence 635/667; higher = more signal
# Fibroblast growth factor 2 (Homo sapiens), sequence (P09038 whole entry, looked up): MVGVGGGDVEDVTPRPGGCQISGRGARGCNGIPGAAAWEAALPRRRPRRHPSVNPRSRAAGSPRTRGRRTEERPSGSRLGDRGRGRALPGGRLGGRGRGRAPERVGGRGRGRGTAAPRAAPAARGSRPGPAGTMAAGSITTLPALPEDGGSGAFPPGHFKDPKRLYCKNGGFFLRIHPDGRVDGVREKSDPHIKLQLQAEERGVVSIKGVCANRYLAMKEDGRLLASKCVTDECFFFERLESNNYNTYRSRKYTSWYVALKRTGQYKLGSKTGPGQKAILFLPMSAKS
# [7] = mitochondrial membrane potential change in A549 cells, profiling panel, cell-based, JC-1 fluorescence, basal, 24 h, 100 nL (AID 1138); details: higher = more signal;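 also: A549 lung adenocarcinoma cells under basal conditions with no added stimulus; test concentration not given here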
# Lefty1 = Lefty1 binders on small-molecule microarrays, primary screen, biochemical, small-molecule microarray, 635/667 nm fluorescence (AID 1139); details: small-molecule microarray binding, fluorescence 635/667; higher = more signal
# [8] = system: wheat germ agglutinin (Triticum aestivum), Alexa647-labelled; experiment: wheat germ agglutinin binders on compound microarrays, profiling panel, artefact control for SMM control-protein annotation, biochemical, small-molecule microarray, 635/667 nm fluorescence (AID 1140); details: WGA-A647 binding, 635 nm fluorescence, higher = more signal;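 also: score merges 667 nm feature emission with signal to noise over triplicate slides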
# [9] = molecular target: Luciferin 4-monooxygenase (Photinus pyralis) (UniProt P08659); experiment: firefly luciferase enzyme inhibitors, primary screen, biochemical, luminescence, purified enzyme, 2006 set (AID 1141); details: SteadyGlo luminescence, 30 min, higher = more signal, called active from +8 up or from −8 down;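 also: cell-free assay with purified firefly luciferase at 100 ng per well in PBS; test concentration not given here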
# Luciferin 4-monooxygenase (Photinus pyralis), sequence (P08659 whole entry, looked up): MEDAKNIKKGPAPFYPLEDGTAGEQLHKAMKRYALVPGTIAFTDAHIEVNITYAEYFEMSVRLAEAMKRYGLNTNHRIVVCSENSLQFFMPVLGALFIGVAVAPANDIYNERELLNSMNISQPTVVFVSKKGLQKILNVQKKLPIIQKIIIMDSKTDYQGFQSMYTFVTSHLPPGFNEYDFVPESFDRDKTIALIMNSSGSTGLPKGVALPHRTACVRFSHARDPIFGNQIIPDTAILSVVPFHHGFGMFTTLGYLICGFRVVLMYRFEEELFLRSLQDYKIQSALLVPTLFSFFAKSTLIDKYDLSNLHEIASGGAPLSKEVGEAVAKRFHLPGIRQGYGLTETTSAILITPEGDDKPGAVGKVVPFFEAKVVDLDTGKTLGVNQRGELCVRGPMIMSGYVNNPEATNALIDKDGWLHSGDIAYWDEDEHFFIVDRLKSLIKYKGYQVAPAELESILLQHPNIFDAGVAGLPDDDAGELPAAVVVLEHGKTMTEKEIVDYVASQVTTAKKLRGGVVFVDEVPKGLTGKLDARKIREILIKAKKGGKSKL
# [10] = system: Wnt5a (protein binding on small-molecule microarray); experiment: Wnt5a binders on small-molecule microarray, primary screen, biophysical, 635/667 nm fluorescence (AID 1142); details: 635 nm fluorescence, higher = more signal;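 also: fluorescence read at 667 nm with signal to noise per printed feature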
# [11] = cell viability in Huh7 cells, primary screen, cytotoxicity control for HCV replication inhibitor project, CellTiter-Glo luminescence, basal, 48 h (AID 1143); details: Huh7 HCV replicon, higher = more signal, called active from +8 up or from −8 down;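 also: Huh7 hepatoma cells carrying a hepatitis C replication reporter with no stimulus; test concentration not given here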
# [12] = P. aeruginosa biofilm formation inhibitors, primary screen, PAO1 strain, BacTiter-Glo luminescence, LB-PBS (AID 1144); details: 12 h, higher = more signal
# [13] = CREB reporter modulators without forskolin, primary screen, cell-based, PC12, CRE-LacZ reporter, unstimulated (AID 1145); details: no forskolin, luminescence, 4.5 h, higher = more signal, called active from +8 up or from −8 down
# [14] = CREB reporter modulators under forskolin, primary screen, cell-based, PC12, CRE-LacZ reporter, forskolin-stimulated (AID 1146); details: luminescence, 4.5 h, higher = more signal, called active from +8 up or from −8 down;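 also: PC12 cells with 6xCRE LacZ reporter stimulated by forskolin 10 µM; beta-galactosidase reporter signal reflecting CREB driven transcription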
# [15] = molecular target: Streptavidin (Streptomyces avidinii) (UniProt P22629); experiment: streptavidin binders on small-molecule microarray, primary screen, artefact control for SMM compound annotation, biophysical, 635/667 nm fluorescence (AID 1147); details: streptavidin binding, higher = more signal;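 also: signal reflects streptavidin binding to arrayed compounds as a control protein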
# Streptavidin (Streptomyces avidinii), sequence (P22629 whole entry, looked up): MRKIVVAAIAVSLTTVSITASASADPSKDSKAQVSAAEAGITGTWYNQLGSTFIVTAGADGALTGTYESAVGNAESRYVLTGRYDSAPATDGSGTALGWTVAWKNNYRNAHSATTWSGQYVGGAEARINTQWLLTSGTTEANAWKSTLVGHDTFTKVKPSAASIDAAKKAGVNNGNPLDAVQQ
# [16] = small-molecule binders of probe aInhba, primary screen, biochemical, small-molecule microarray, 635/667 nm fluorescence (AID 1148); details: higher = more signal;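 also: score merges 667nm spot fluorescence with signal-to-noise for antibody binding to printed compounds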
# Torsin-1A (Homo sapiens) [17] = molecular target: Torsin-1A (Homo sapiens) (UniProt O14656); experiment: torsin A binders from cell lysate, primary screen, small-molecule microarray, wild-type, 635/667 nm (AID 1149); details: COS7 hTOR1A-WT lysate, 635 nm fluorescence, higher = more signal
# Torsin-1A (Homo sapiens), sequence (O14656 whole entry, looked up): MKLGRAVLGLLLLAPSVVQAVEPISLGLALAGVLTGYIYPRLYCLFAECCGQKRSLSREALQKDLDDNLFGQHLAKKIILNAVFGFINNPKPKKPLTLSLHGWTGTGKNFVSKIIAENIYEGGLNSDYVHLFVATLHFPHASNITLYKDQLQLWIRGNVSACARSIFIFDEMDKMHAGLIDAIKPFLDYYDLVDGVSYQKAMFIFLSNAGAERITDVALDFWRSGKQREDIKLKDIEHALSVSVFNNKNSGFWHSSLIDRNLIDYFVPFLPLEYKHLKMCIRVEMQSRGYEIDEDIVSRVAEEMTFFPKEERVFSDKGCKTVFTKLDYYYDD
# Torsin-1A (Homo sapiens) [18] = molecular target: Torsin-1A (Homo sapiens) (UniProt O14656); experiment: small-molecule binders of mutant TOR1A in lysate, primary screen, cell lysate, small-molecule microarray, COS7 lysate, 635/667 nm fluorescence (AID 1150); details: COS7 hTOR1A mutant lysate, 635 nm fluorescence, higher = more signal;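 also: score pools 667 nm emission and signal to noise measuring lysate protein binding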
# [19] = system: Sonic hedgehog protein (Shh); experiment: small-molecule binders of Shh protein, primary screen, biochemical, small-molecule microarray, 635/667 nm fluorescence (AID 1151); details: small-molecule microarray binding, 635 nm fluorescence; higher = more signal;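 also: Shh protein binding to compounds spotted on small-molecule microarray slides; score combines spot fluorescence intensity with signal-to-noise across triplicate slides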
Compound,composite z-score [1],composite z-score [2],composite z-score [3],composite z-score [4],composite z-score [5],composite z-score [6],z-score [7],composite z-score (Lefty1),composite z-score [8],z-score [9],composite z-score [10],z-score [11],z-score [12],z-score [13],z-score [14],composite z-score [15],composite z-score [16],composite z-score (Torsin-1A (Homo sapiens) [17]),composite z-score (Torsin-1A (Homo sapiens) [18]),composite z-score [19]
COC(=O)Cn1c(C(=O)N(C)C)cc2c1C[C@H]1CN(C(=O)c3ccccc3)[C@@](Cc3ccc(F)cc3)(C(=O)OC)[C@@H]21,2.12,1.02,1.25,0.19,-0.258,0.386,0.354,-0.278,1.3,0.897 (inactive),0.398,-0.725 (inactive),-0.625 (inactive),0.207 (inactive),-0.106 (inactive),0.124,0.382,0.245,-0.068,-0.238
COC(=O)c1nc2oc1CC[C@@H](CO)NC(=O)N(C)Cc1cnnn1C[C@H](Cc1ccccc1)NC2=O,-0.0727,-0.405,-0.302,0.779,-0.701,-0.403,0.9,-0.281,1.03,0.782 (inactive),-0.202,-0.0922 (inactive),-1.19 (inactive),0.484 (inactive),-0.826 (inactive),-0.65,-0.268,-0.182,-0.533,0.272
CCOC(=O)C[C@H]1[C@H](OC(=O)c2ccccc2-c2ccccc2)[C@@H](NC(=O)c2ccc(-c3ccccc3)cc2)c2cc(OCCCO)ccc2N1C(=O)c1ccc2ccccc2n1,0.792,0.472,-0.0377,0.456,0.57,0.496,0.687,0.871,0.181,0.555 (inactive),0.0868,0.0395 (inactive),-0.437 (inactive),-0.686 (inactive),0.254 (inactive),0.245,-0.106,0.306,0.554,0.701
COc1cccc(/C=C/C=O)c1,0.0592,0.203,-0.0159,-1.77,0.261,0.316,1.47,-0.0262,0.205,-1.36 (inactive),0.279,-0.0204 (inactive),-0.301 (inactive),0.0026 (inactive),0.599 (inactive),-0.283,0.156,0.582,0.351,0.0757
CCOC(=O)c1ccc(NC(=O)O[C@H]2[C@H](OC(=O)Nc3ccc4c(c3)OCO4)[C@H](OC(=O)Nc3ccc4c(c3)OCO4)[C@@H](OC)O[C@@H]2CO)cc1,1.73,1.26,0.812,1.01,1.38,1.42,-0.551,1.24,0.743,-9.03 (active),0.662,-2.23 (inactive),1.55 (inactive),0.0918 (inactive),-0.195 (inactive),0.245,0.386,0.807,0.505,1.76
CN1C(=O)C2C=CC(C(O)COCc3ccccc3)N(N(c3ccccc3)c3ccccc3)C2C1=O (stereo not given),0.087,1.19,0.75,0.56,0.265,-0.483,1.12,0.216,0.508,-1.06 (inactive),0.124,-0.423 (inactive),-0.761 (inactive),-0.326 (inactive),-0.637 (inactive),0.369,0.0464,0.346,0.231,-0.386
